Shown are actives, neighbours in structure and some others; about 2.8% of the full set was active somewhere.
SENP6 inh: SENP6 protease inhibitors, primary screen, biochemical, luminescence, uHTS. Recombinant SENP6 catalytic domain, aminoluciferin luminescence. AID 2599, 2010. hit rate 1.8% among 330,000. Sentrin-specific protease 6 (Homo sapiens), Q9GZR1. inhibition, % at 10 µM;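 active = inhibition above about 50% at the single tested dose, limit read from the data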;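 also: plate controls were DMSO wells with enzyme for no effect and DMSO wells lacking enzyme for full effect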
SENP7 inh: SENP7 protease inhibitors, primary screen, biochemical, luminescence, uHTS; hit rate 1.5% among 330,000; Sentrin-specific protease 7 (Homo sapiens), Q9BQF6; recombinant SENP7, Z-RLRGG-aminoluciferin luminescence, 40 min; inhibition, % at 5 µM;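 active = inhibition above about 50% at the single test dose, limit read from the data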;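 also: plate controls were DMSO with enzyme for no effect and no enzyme buffer wells for full effect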
Platelet DG rel: inhibitors of platelet dense granule secretion, primary screen, cell-based, MLPCN, human platelets; hit rate 0.22% among 300,000; human platelet-rich plasma, SFLLRN dense granule ATP release, luminescence; inhibition, %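 (compounds screened at 7.5 µM in platelet-rich plasma)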;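 active = mean replicate score, as percent of positive control, at or above 50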
SENP8 block-1: SENP8 protease inhibitors, primary screen, biochemical, luminescence. purified SENP8, Z-RLRGG-aminoluciferin cleavage. AID 2540, 2010. hit rate 1.2% among 330,000. inhibition, % at 10 µM; in the data active = inhibition above about 50%
Target sequence (Q96LD8 whole entry, looked up): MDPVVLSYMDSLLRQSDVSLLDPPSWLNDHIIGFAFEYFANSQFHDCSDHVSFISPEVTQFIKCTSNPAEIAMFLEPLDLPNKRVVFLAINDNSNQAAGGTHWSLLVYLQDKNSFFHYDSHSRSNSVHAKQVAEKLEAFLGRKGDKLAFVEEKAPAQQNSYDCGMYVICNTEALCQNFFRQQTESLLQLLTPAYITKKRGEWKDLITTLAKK
SENP8 block-2: human SENP8 protease inhibitors, primary screen, biochemical, fluorescence, Nedd8 protein substrate, uHTS; inhibition, % at 20 µM; AID 602440, 2012; hit rate 0.64% among 360,000; Sentrin-specific protease 8 (Homo sapiens), Q96LD8; recombinant SENP8; in the data active = inhibition mostly above about 40%, no sharp cut-off; inactive = mostly below about 27%
HSP90 refold inh: HSP90 inhibitors, primary screen, cell lysate, luminescence | Heat shock protein HSP 90 (rabbit reticulocyte lysate; luciferase refolding) | Rabbit reticulocyte lysate, luciferase refolding luminescence, 3 h | inhibition, % at 5.6 µM | AID 1789, 2009 | hit rate 0.91% among 290,000;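 active = inhibition above the screen-wide mean plus 3 SD, computed separately per campaign, cut at about 16% in these data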;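 also: 0% = DMSO wells and 100% = 60 µM geldanamycin wells; inhibitors lower the luminescence because luciferase stays unfolded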
SENP8 conf: SENP8 protease inhibitors, retest, confirmation, biochemical, luminescence, single concentration | shares compounds with SENP7 inh | Recombinant SENP8, Z-RLRGG-aminoluciferin luminescence, 60 min | inhibition, % at 12.5 µM | hit rate 40% among 6,200 | AID 488912, 2010;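 active = mean inhibition across replicates above about 50%, limit read from the data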
SENP6 confirm: SENP6 protease inhibitors, confirmation, biochemical, luminescence, single concentration; shares compounds with SENP7 inh; recombinant SENP6, Z-RLRGG-aminoluciferin luminescence; inhibition, % at 12.5 µM; hit rate 58% among 6,200; AID 488915, 2010
SENP7 confirm: SENP7 protease inhibitors, retest, confirmation, biochemical, luminescence, single concentration | shares compounds with SENP7 inh | recombinant SENP7, Z-RLRGG-aminoluciferin luminescence, 40 min | inhibition, % at 12.5 µM | hit rate 69% among 6,200 | AID 488917, 2010
Casp3 SENP sel: caspase-3 protease inhibitors, confirmation, selectivity assay for SENP inhibitor project, biochemical, single concentration; shares compounds with SENP7 inh; purified caspase-3, Z-DEVD-aminoluciferin luminescence, 60 min; inhibition, % at 12.5 µM; hit rate 60% among 6,200; AID 488918, 2010;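 active = mean inhibition above about 50%, limit read from the data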;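 also: plate controls were enzyme with DMSO for no effect and wells without caspase-3 for full effect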
Target sequence (P42574 28-227 limits assumed): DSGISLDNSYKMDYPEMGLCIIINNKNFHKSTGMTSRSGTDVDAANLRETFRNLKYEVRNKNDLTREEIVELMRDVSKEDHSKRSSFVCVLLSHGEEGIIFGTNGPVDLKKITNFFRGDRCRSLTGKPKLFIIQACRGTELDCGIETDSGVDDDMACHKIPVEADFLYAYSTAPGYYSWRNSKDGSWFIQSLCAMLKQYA
SENP luc ctr: counter-screen for SENP inhibitors: luminescence interference | Pre-incubated SENP8/Z-RLRGG-aminoluciferin, luciferase luminescence interference | shares compounds with SENP7 inh | AID 488919 | hit rate 39% among 6,200 | inhibition, % at 12.5 µM;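 active = mean inhibition above about 50% when retested at one dose, limit read from the data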;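 also: plate controls were DMSO wells with completed reaction for no effect and substrate without enzyme for full effect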
An asterisk follows results filed as active; nt = no result given.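 The calls were made as follows, unless noted: active = mean inhibition above about 50% in the one-dose retest (limit read from the data); inactive = the rest.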

SMILES	SENP6 inh	SENP7 inh	Platelet DG rel	SENP8 block-1	SENP8 block-2	HSP90 refold inh	SENP8 conf	SENP6 confirm	SENP7 confirm	Casp3 SENP sel	SENP luc ctr
O=C(COc1ccc2ccccc2c1)Nc1ccccc1C(=O)O	55*	7	3	34	-6	-5	54*	51*	27	50	23
CCc1nc(N2CCN(C(=S)NCCCOC)CC2)c2c3c(sc2n1)CCCC3	7	4	-2	-7	2	-2	nt	nt	nt	nt	nt
Cc1nccc(-c2cccc(NC(=O)Nc3ccc(Cl)cc3)c2)n1	-4	-1	-7	-3	-11	-3	nt	nt	nt	nt	nt
O=C(CC1Nc2cccc3cccc(c23)NC1=O)Nc1ccc(F)cc1 (stereo not given)	87*	43	20	60*	-68	2	-13	-6	-10	2	-1
COc1cccc(C#CC2=CC(=O)C[C@H](c3ccc(F)cc3)C2)c1	nt	nt	nt	nt	12	nt	nt	nt	nt	nt	nt
O=C(NCC1CCCN1S(=O)(=O)c1cccs1)c1ccc([N+](=O)[O-])cc1 (stereo not given)	-10	6	-6	3	5	nt	nt	nt	nt	nt	nt
COc1ccc(-c2cc(C(=O)N3CCN(C(=O)c4ccccc4F)CC3)[nH]n2)cc1	2	-1	20	-9	11	-3	nt	nt	nt	nt	nt
Cc1ccc(-c2cc(C(=O)N/N=C/c3ccccc3O)n[nH]2)o1	67*	52*	5	49	6	-2	-1	-3	86*	53*	30
CNc1nc2c(-c3ccc(Cl)cc3)nnn2c2ccccc12	-14	-8	3	-3	-287	-1	nt	nt	nt	nt	nt
N#Cc1ccsc1NC(=O)COC(=O)c1cc(Br)ccc1O	95*	85*	-6	89*	-70	-1	75*	82*	87*	70*	23
O=C(O)c1cccc(NC(=S)NC(=O)c2cccc(OCc3ccccc3)c2)c1	56*	-4	-2	34	18	-5	71*	61*	76*	8	63*
Oc1cccc(/C=N/Nc2cccc3cccnc23)c1	-7	92*	44	96*	-81	-2	97*	100*	104*	94*	93*
CCc1ccc2oc(-c3cc(N=Cc4cccc(OC)c4O)ccc3O)nc2c1	86*	89*	13	92*	nt	6	84*	84*	87*	76*	28
COc1cc(OC)c(NC(=O)c2cc3ccccc3cc2O)cc1Cl	nt	nt	nt	nt	-213	nt	nt	nt	nt	nt	nt
O=C1CC(O)(C(F)(F)F)Oc2c1ccc1ccccc21 (stereo not given)	82*	54*	-3	77*	-270	-3	86*	84*	96*	81*	86*
COc1ccc(/C(C)=N/OCC(=O)Nc2nc3ccccc3s2)cc1OC	53*	30	-1	36	0	-7	40	34	64*	21	34
Nc1c(-c2ccc(Cl)cc2)cnn1-c1ccccc1	87*	93*	37	84*	21	11	77*	77*	94*	84*	4
CC1=NN(c2ccc([N+](=O)[O-])cc2)C(=O)/C1=C\N(C)C	97*	95*	37	93*	43*	4	96*	95*	102*	98*	96*
Cc1cccc(NC(=S)NNC(=O)c2ccccc2OC(F)F)c1	21	16	-1	5	4	1	nt	nt	nt	nt	nt
O=C(O)c1ccc(-c2noc(-c3ccccc3Cl)n2)cc1	97*	88*	28	97*	9	nt	99*	99*	103*	98*	98*
Cc1cccc(NC(=O)c2ccc(Cl)c(S(=O)(=O)N3CCCCC3)c2)n1	-10	-7	0	-22	10	nt	nt	nt	nt	nt	nt
CC(=O)c1sc(NC(=O)c2cc(=O)c3ccccc3o2)nc1C	82*	64*	-6	67*	15	3	79*	82*	96*	90*	48
CSc1ccc(N=Nc2c(C)[nH]n(C)c2=O)cc1	44	53*	2	27	19	0	16	24	45	45	17
O=C(NC(=S)Nc1ccc2c(c1)OCCO2)c1ccccc1	76*	25	-15	49	12	10	59*	61*	88*	54*	59*
Cc1ccc(C(=O)c2ccc([N+](=O)[O-])cc2)cc1	-12	10	-1	-13	6	0	nt	nt	nt	nt	nt
SMILES	SENP6 inh	SENP7 inh	Platelet DG rel	SENP8 block-1	SENP8 block-2	HSP90 refold inh	SENP8 conf	SENP6 confirm	SENP7 confirm	Casp3 SENP sel	SENP luc ctr
Cc1cccc(NC(=O)c2nc[nH]c2C(=O)N[C@@H](Cc2ccccc2)C(=O)OCc2ccccc2)c1	-7	14	0	-9	18	nt	nt	nt	nt	nt	nt
COc1ccc(C2NC(=O)NC(C)=C2[N+](=O)[O-])cc1 (stereo not given)	2	-3	-3	0	-11	-3	nt	nt	nt	nt	nt
Cc1cccc(NC(=O)c2cc(-c3cc(C)c(C)cc3O)n[nH]2)c1	17	45	2	-8	12	2	nt	nt	nt	nt	nt
COc1ccc(/C=C/C(=O)O/N=C(\N)c2ccccn2)cc1OC	5	13	nt	-9	-112	nt	nt	nt	nt	nt	nt
N/C(=N\OC(=O)c1cccc([N+](=O)[O-])c1)c1ccccn1	50*	61*	0	37	13	-2	35	46	75*	80*	50
COc1ccc(NC(=O)n2ncc3cc(Cl)ccc32)cc1OC	60*	26	1	46	30	2	20	59*	36	34	21
CSCCC(NC(N)=O)C(=O)Nc1ccc(C)cc1 (stereo not given)	-11	9	-1	-2	1	1	nt	nt	nt	nt	nt
CCCCn1nnnc1C(c1ccccc1)N1CCN(c2cccc(C(F)(F)F)n2)CC1 (stereo not given)	nt	nt	nt	nt	-26	nt	nt	nt	nt	nt	nt
CCN(CC(=O)c1c(N)n(C)c(=O)n(C)c1=O)c1cccc2ccccc12	84*	29	8	54*	-279	-2	12	12	7	-4	-3

High-throughput results deposited in PubChem by several laboratories.
